# From PubChem BioAssay AID2284169 (EPA ToxCast)
# Activity calls are given as the source filed them. How the source made its calls: active means hit-call score of the fitted dose curve at least 0.9, where 1 is the maximum; inactive means score below 0.9.
# Molecular target: human Opioid Receptor NOP (ORL1) Agonism, OPRL1 (gene 4987) (UniProt P41146)
# Assay: ERF_FR_GPCR_hOPRL1: Eurofins (ERF) G Protein-Coupled Receptor (GPCR) Radioligand Binding LeadHunter Assay for human Opioid Receptor NOP (ORL1) Agonism
# Experimental: ERF_FR_GPCR_hOPRL1 is a biochemical, single-readout assay that uses extracted gene-proteins in a cell-free assay. Measurements were taken 1 hour after chemical dosing in a 96-well plate. See NOP (ORL1) Human Opioid GPCR Binding (Agonist Radioligand) Assay, Cerep.ERF_FR_GPCR_hOPRL1 is an assay component calculated from the ERF_FR_GPCR_hOPRL1 assay. It is designed to measure radioligand binding using a type of binding reporter as detected by scintillation counting with radiometry technology.Data from the assay component ERF_FR_GPCR_hOPRL1 was analyzed at the assay endpoint, ERF_FR_GPCR_hOPRL1, in the positive analysis fitting direction relative to DMSO as the negative control and baseline of activity. Using a type of binding reporter, gain-of-signal activity can be used to understand changes in binding as they relate to gene OPRL1. To generalize the intended target to other relatable targets, this assay endpoint is annotated to the gpcr intended target family, where the subfamily is opioid.
# Human cells are incubated for 60 minutes at room temprature with [3H]nociceptin ligand (0.1 nM) and Nociceptin as control inhibitor. Test Sample Requirements: Minimum for 1) Screen: 60 ul of 10 mM stock -OR- 1 mg (pre-weighed) for 10 uM final testing. 2) Dose Response: 90 ul of 10 mM stock -OR- 1 mg (pre-weighed) for a top concentration at 10 uM.
# human Opioid Receptor NOP (ORL1) Agonism, OPRL1 (gene 4987), sequence (P41146 whole entry, looked up): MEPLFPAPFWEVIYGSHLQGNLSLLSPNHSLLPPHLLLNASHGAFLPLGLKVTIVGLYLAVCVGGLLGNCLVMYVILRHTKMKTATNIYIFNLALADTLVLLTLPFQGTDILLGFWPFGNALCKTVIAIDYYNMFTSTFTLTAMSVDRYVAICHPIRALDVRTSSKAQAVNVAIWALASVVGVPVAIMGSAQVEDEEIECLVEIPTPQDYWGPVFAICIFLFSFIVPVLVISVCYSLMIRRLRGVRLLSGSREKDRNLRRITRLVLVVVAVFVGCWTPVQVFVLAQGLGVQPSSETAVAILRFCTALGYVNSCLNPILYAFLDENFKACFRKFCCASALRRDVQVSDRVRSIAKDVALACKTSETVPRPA
Structure (SMILES),outcome,AC50
COc1cc(CCC(=O)CC(=O)CCc2ccc(O)c(OC)c2)ccc1O,inactive,–
CCCCC[C@H](O)CC(=O)CCc1ccc(O)c(OC)c1,inactive,–
COc1cc(/C=C/C(=O)CC(=O)/C=C/c2ccc(O)c(OC)c2)ccc1O,–,5 µM (active)
O=C(/C=C/c1ccc(O)cc1)CC(=O)/C=C/c1ccc(O)cc1,–,3.86 µM (active)
